The source of these data is PMC12136788.

Positions count from the first letter of the chain named. Over roughly 24,000 sequences, “enrichment r” has its median near 0.99; the highest 2% begin near 3.7. For the sample, the highest values were picked, then their nearest neighbours and some sequences at random.

The chains are these.
B1: chr11:68315578:68315579:+_ENSG00000110075_ENST00000393800|perfect_dup|motif|central (ssRNA)
RNA: GGGAGUUCUACAGUCCGACGAUCUGGAGGUUCGAUACACGUCAGGAGCCUGAGCAACAAAUCCAUGAUAGCAGAAGUUCCGGUGUGCUUUAUAAUAAGGUCUACAAAAUCAUGCUUCUUCUUUAAGAAAUCCACAAUCUGUUCCAACAGAGGAUUGAGCAUCA
B2: chr2:216981417:216981418:+_ENSG00000079246_ENST00000392132|hu_hu|hu_hu_hu_mus_True|28_68 (ssRNA)
RNA: GGGAGUUCUACAGUCCGACGAUCCUGAUACUGGUCCUUGCCAGCAAGGGCAUUAUCAGUGCCAUCUGUACCAAACAGGACUAACGCAAUCUCAUCUUUGCUCUCCGCAAACACCUGUCGUUGGACAAACAUAGUCAUCACUUUCAACAGAGGAUUGAGCAUCA
B3: chr1:112309342:112309343:+_ENSG00000064703_ENST00000369702|hu_hu|FALSE|FALSE (ssRNA)
RNA: GGGAGUUCUACAGUCCGACGAUCUCUCCAGUACUCCUCAUAAUCCUGAUAGGUAUCAGAAAAACUCAGACGUAUUUCCCUAUGACAGUCAUACCAAUCAUCUUCCUGGGCUUCAGUCUGCAAUCUGAAGGAAGACCGCCUGGGCAACAGAGGAUUGAGCAUCA
B4: chr2:158287933:158287934:+_ENSMUSG00000027652_ENSMUST00000141497|mus_hu|FALSE|FALSE (ssRNA)
RNA: GGGAGUUCUACAGUCCGACGAUCAAGAGGUUGUUCCAGCAUUGCCAGGAUGACACUGUUAUCCAAGACAAAGUACCGGAAACUAUGCUUGUUUAUGGUUGGCAGCCUGGAGUAUUUAAUCAAAGUGGUCUCAUUCACAAGACUCAACAGAGGAUUGAGCAUCA
B5: chr3:179287964:179287965:+_ENSG00000136518_ENST00000429709|hu_hu|hu_hu_hu_mus_True|28_28 (ssRNA)
RNA: GGGAGUUCUACAGUCCGACGAUCCUUGAGUGGUGAGAUGGCCUCCAUGUUCUCCCUGGGCACGCGGAGGGCAUUGGUGUCUAUGUAGUAGGUGGGCCCGCCCUGCUUGCCUUUAUCACCAUCAAUCUCCAUCAUUGUACUUCCCAACAGAGGAUUGAGCAUCA
B6: chr4:131761308:131761309:-_ENSMUSG00000040025_ENSMUST00000102570|mus_mus|FALSE|FALSE (ssRNA)
RNA: GGGAGUUCUACAGUCCGACGAUCGCUGACUGUCCAUCAAUCAUGGCUCCACCUAAGGAGCUGGGUGCAUAAGCGUAAUUGCUACUAUAUCCAGAGCUUUGAGUAGACUGUCCCUGAGAACUGUUAUUUCCCCAUGCUGAGAAGCAACAGAGGAUUGAGCAUCA
B7: chr11:87793471:87793472:-_ENSMUSG00000020483_ENSMUST00000020775|mus_mus|mus_mus_mus_hu_False|8_98 (ssRNA)
RNA: GGGAGUUCUACAGUCCGACGAUCUGGACUUGAAAAUAAAAAAAAUAGCUGGAUCCCCCACCCCCCCACAUUGUCAACCCUACACGAGAGUUUUGAAGGCGACUCAUGAAAAUCAGCAGCUCAAACGAAUGACAACCCCCCACCCAACAGAGGAUUGAGCAUCA
B8: chr11:87793471:87793472:-_ENSMUSG00000020483_ENSMUST00000020775|mus_mus|mus_mus_mus_hu_False|8_68 (ssRNA)
RNA: B7 RNA with A41G, A44U, U45A, U70G
B9: chr11:87793471:87793472:-_ENSMUSG00000020483_ENSMUST00000020775|mus_mus|mus_mus_mus_hu_False|8_78 (ssRNA)
RNA: B7 RNA with A41G, A44U, U45A, A59C, C60A, C65U, C66U
B10: chr7:56127975:56127976:+_ENSG00000146731_ENST00000540286|hu_mus|FALSE|FALSE (ssRNA)
RNA: GGGAGUUCUACAGUCCGACGAUCUGGUCCUUUAACCAGUAAAGUGACAGAACGGGGAUUGUUACACUUCUCAAUAAAGGUGAACUUCUCCUCACCCAGUGUAUACUCAUAGACAAGCUCUGCAUGUCCCAAACAGUCAGGAUUCAACAGAGGAUUGAGCAUCA
B11: chr13:100193624:100193625:-_ENSMUSG00000052727_ENSMUST00000064762|mus_mus|FALSE|FALSE (ssRNA)
RNA: GGGAGUUCUACAGUCCGACGAUCAAACCCUCAGAGUAAAAGAGCAGUGCGAAACAUACGCUUUACAGACGAAAAUAAACUAAAAUGUAAAUUUUGAAAUAAAUAACUAACAUAGAAAAUAAAAUGAGGUCAUUGUUCACUACCCAACAGAGGAUUGAGCAUCA
B12: chr13:100193624:100193625:-_ENSMUSG00000052727_ENSMUST00000064762|mus_mus|motif|central (ssRNA)
RNA: B11 RNA with U80G, A81G
B13: chr16:94651144:94651145:+_ENSMUSG00000040785_ENSMUST00000117648|mus_hu|mus_mus_mus_hu_True|18_58 (ssRNA)
RNA: GGGAGUUCUACAGUCCGACGAUCAUUUUCUUGAAUCAAGUGGCGAAUAACAUAGUCCACUGCUUCAUUUAGAAAAUUUUUGCUAGAAAAACAGGUUGUAUAGUCUUCUGUGCUCAAAACCUUCCAAGAAAGCAAUUCUUUGAGCAACAGAGGAUUGAGCAUCA
B14: chr13:100201144:100201145:-_ENSMUSG00000052727_ENSMUST00000064762|mus_hu|FALSE|FALSE (ssRNA)
RNA: GGGAGUUCUACAGUCCGACGAUCCUCCUCCAUAGGUGGUAUCUUAUGUGAUAAACUGGAGUCCUGCAUGUCAGAAGGACUGUAGUCCACUUCAGUUGGCCCAUUUUCAGUGAUGUGAAGCACGCCUGCACCCACUGUAGGGUGCAACAGAGGAUUGAGCAUCA
B15: 95238312_95238432_61_3pUTR_ENSMUSG00000015522_ENSMUST00000090804|mouse|control|control (ssRNA)
RNA: GGGAGUUCUACAGUCCGACGAUCACCCUCGGUGGGAGGGGCAGCCGCCACCGAGCUGGGGGAGGGGAGGGAAGAGCCACUCCGCAGAUUAGGCACCUUACCGCCGCCACCGCUACCGCGGAAUCCAAGAUGGCGGACGCCCACCAACAGAGGAUUGAGCAUCA
B16: chr6:114274515:114274516:-_ENSG00000196591_ENST00000368632|hu_mus|motif|central (ssRNA)
RNA: GGGAGUUCUACAGUCCGACGAUCCAUCACGCGAUCUGUUGUAUAAAAAGCUUCCUCAACACCAUCACCAUGGUGGAUGUCGGUGUCAAUAUAUAAGACUCUCUGAUGAUACUUAAGUAAUUCGAGGAUGGCAAGCACAAUAUCCAACAGAGGAUUGAGCAUCA

This experiment concerns the target T1, UNK ZnF1-3 (human, UniProt Q9C0B0 31-174).
T1 sequence: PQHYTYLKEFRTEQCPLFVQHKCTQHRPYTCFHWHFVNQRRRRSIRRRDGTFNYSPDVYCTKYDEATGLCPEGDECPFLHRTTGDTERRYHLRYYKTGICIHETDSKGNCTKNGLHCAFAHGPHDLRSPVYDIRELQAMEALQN
The experiment is described as follows: nsRBNS (natural sequence RNA bind-n-seq); RBNS binding buffer (assumed for nsRBNS): 25 mM Tris pH 7.5, 150 mM KCl, 3 mM MgCl2, 0.01% Triton X-100, 500 ug/ml BSA, 20 U/ml SUPERase-In, 4 C; UNK is unkempt and MSI1 is Musashi-1; names of the RNAs are library labels; protein concentration not given here; high values mean tight binding.
As for B1, the binding signal amounted to 1.87 enrichment R.

Regarding B2, the binding signal is 0.739 enrichment R.

With B3, the binding signal came to 0.941 enrichment R.

As for B4, the binding signal was 0.695 enrichment R.

For the molecule B5, the binding signal came out at 0.667 enrichment R.

As to B6, the binding signal turned out to be 1.1 enrichment R.

Turning to B7, the binding signal is 4.4 enrichment R.

Consider B8, for which the binding signal was found to be 2.23 enrichment R.

On to B9, for which the binding signal worked out at 1.99 enrichment R.

For B10, the binding signal is 0.526 enrichment R.

As for B11, the binding signal turned out to be 9.34 enrichment R.

Molecule B12 showed a binding signal of 4.16 enrichment R.

B13 yielded a binding signal of 0.507 enrichment R.

B14 had a binding signal of 0.585 enrichment R.

With B15, the binding signal amounted to 0.955 enrichment R.

B16 yielded a binding signal of 1.5 enrichment R.
